Columns and labels:
Assay in all cases: DAPPL (digital affinity profiling via proximity ligation, sequencing); 10 mM Tris-HCl pH 7.5, 50 mM NaCl, 1 mM DTT, 4% glycerol, room temperature, 30 min; GST-TFs on glutathione beads, 16-mer random dsDNA library, 0.1% formaldehyde crosslink after washing; high values mean tight binding
FEV = molecular target: T1, FEV (Homo sapiens, UniProt Q99581 1-238); conditions: protein: recombinant; tags: N-terminal GST; dsDNA, one strand shown
T1 sequence: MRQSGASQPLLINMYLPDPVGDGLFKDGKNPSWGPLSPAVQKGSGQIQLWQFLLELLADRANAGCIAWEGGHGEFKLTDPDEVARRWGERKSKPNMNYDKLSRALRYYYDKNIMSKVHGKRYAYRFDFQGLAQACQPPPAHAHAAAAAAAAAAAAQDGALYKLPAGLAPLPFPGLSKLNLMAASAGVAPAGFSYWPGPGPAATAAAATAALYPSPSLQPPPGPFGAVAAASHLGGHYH
How it was run: (§1)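 Binding signal is each hexamer's read frequency for a factor divided by its frequency in the tag-only sample. The factors were GST-fused human transcription factors from yeast, captured on glutathione beads, DNA-barcoded and pooled with that sample. Pools were incubated with 200 nmole of a random double-stranded 16-mer DNA library in Tris/NaCl/DTT/glycerol buffer at room temperature for 30 min, then washed, crosslinked with 0.1% formaldehyde, proximity-ligated with BsaI/T4 ligase (1 h, 37 °C), PCR-amplified and sequenced on an Illumina NextSeq500.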

ETV5 = ETV5 (Homo sapiens, UniProt P41161 1-510); conditions: protein: recombinant; tags: N-terminal GST; dsDNA, one strand shown
How it was run: as §1

HSF1 = HSF1 (Homo sapiens, UniProt Q00613 1-529); conditions: protein: recombinant; tags: N-terminal GST; chain copies: 3; dsDNA, one strand shown
How it was run: as §1

SPIC = molecular target: T2, SPIC (Homo sapiens, UniProt Q8N5J4 1-248); conditions: protein: recombinant; tags: N-terminal GST; dsDNA, one strand shown
T2 sequence: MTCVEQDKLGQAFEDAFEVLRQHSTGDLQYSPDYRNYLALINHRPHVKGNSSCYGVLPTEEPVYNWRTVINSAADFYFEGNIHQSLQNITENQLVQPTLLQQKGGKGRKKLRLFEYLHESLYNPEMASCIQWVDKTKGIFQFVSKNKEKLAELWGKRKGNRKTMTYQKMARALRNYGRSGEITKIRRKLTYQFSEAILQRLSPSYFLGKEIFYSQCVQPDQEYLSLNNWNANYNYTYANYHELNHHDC
How it was run: as §1

ELF4 = ELF4 (Homo sapiens, UniProt Q99607 1-663); conditions: protein: recombinant; tags: N-terminal GST; dsDNA, one strand shown
How it was run: as §1

ELK4 = molecular target: T3, ELK4 (Homo sapiens, UniProt P28324-2 1-405); conditions: protein: recombinant; tags: N-terminal GST; dsDNA, one strand shown
T3 sequence: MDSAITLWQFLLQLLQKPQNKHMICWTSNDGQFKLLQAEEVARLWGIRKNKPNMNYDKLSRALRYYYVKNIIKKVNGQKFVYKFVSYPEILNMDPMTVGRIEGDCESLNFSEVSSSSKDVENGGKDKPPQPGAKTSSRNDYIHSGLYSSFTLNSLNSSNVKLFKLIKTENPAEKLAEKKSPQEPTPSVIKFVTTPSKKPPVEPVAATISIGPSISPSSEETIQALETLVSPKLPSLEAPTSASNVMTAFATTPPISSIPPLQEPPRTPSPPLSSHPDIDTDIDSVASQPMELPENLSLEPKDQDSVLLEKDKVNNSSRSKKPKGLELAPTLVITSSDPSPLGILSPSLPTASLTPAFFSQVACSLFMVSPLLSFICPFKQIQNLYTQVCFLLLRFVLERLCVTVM
How it was run: as §1

ETV2 = molecular target: T4, ETV2 (Homo sapiens, UniProt O00321 1-342); conditions: protein: recombinant; tags: N-terminal GST; dsDNA, one strand shown
T4 sequence: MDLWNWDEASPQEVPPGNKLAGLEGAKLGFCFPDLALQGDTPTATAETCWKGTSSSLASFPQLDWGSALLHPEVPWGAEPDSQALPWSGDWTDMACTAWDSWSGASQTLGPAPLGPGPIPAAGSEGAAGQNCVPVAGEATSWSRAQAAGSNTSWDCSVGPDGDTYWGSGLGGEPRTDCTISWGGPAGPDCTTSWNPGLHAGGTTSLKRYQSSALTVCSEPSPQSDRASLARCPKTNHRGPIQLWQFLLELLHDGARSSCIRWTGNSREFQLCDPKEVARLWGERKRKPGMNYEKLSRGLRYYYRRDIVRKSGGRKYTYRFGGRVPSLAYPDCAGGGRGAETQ
How it was run: as §1

ELF3 = molecular target: T5, ELF3 (Homo sapiens, UniProt P78545 1-371); conditions: protein: recombinant; tags: N-terminal GST; dsDNA, one strand shown
T5 sequence: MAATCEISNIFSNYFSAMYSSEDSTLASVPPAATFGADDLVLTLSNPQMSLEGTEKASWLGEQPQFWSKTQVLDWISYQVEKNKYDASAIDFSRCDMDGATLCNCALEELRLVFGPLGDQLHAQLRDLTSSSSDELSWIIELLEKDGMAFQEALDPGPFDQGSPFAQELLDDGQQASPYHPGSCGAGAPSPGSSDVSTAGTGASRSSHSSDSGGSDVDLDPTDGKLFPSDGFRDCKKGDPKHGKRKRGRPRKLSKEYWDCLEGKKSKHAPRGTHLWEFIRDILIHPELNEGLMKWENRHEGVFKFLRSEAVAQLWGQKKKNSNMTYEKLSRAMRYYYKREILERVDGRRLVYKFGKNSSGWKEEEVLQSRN
How it was run: as §1

CRX = CRX (Homo sapiens, UniProt O43186 1-299); conditions: protein: recombinant; tags: N-terminal GST; dsDNA, one strand shown
How it was run: as §1

ETV1 = ETV1 (Homo sapiens, UniProt P50549 1-477); conditions: protein: recombinant; tags: N-terminal GST; dsDNA, one strand shown
How it was run: as §1

ERF = molecular target: T6, ERF (Homo sapiens, UniProt P50548 1-548); conditions: protein: recombinant; tags: N-terminal GST; dsDNA, one strand shown
T6 sequence: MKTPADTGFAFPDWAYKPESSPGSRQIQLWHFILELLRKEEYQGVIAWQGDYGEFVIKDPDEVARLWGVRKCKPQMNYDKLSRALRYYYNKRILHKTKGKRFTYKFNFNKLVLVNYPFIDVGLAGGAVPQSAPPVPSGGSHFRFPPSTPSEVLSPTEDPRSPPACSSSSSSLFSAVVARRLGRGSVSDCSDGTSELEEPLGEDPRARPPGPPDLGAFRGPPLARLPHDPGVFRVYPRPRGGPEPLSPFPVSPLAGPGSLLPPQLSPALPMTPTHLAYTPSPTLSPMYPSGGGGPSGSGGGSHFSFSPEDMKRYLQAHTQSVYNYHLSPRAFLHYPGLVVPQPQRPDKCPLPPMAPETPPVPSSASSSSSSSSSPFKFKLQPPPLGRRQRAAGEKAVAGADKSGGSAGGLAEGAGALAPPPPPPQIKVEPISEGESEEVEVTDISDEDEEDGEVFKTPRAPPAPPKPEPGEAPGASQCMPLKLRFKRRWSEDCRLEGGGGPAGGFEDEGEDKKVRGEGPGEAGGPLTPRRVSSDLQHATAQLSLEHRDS
How it was run: as §1

ETV3L = molecular target: T7, ETV3L (Homo sapiens, UniProt Q6ZN32 1-361); conditions: protein: recombinant; tags: N-terminal GST; dsDNA, one strand shown
T7 sequence: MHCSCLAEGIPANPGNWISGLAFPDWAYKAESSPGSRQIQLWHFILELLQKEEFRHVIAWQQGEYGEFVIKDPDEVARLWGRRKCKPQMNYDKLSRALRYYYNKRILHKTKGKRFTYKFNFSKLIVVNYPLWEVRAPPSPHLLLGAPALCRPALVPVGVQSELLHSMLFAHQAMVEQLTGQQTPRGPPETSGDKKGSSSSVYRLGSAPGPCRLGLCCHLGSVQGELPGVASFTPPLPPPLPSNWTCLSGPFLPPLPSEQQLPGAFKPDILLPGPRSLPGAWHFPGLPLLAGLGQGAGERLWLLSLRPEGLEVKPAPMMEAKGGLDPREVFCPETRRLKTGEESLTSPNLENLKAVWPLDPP
How it was run: as §1

ETS2 = molecular target: T8, ETS2 (Homo sapiens, UniProt P15036 1-469); conditions: protein: recombinant; tags: N-terminal GST; dsDNA, one strand shown
T8 sequence: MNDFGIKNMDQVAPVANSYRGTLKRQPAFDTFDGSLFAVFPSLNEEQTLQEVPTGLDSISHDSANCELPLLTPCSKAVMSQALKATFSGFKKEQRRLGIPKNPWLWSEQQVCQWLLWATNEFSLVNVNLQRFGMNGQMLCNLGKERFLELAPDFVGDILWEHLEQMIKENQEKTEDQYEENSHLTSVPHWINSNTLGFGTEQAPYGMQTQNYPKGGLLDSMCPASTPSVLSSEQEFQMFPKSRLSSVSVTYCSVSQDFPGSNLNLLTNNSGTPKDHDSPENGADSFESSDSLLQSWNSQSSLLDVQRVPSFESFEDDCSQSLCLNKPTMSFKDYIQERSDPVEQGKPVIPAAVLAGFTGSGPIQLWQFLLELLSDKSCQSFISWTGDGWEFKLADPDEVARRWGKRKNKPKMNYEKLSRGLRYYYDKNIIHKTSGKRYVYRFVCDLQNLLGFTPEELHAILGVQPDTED
How it was run: as §1

SPDEF = molecular target: T9, SPDEF (Homo sapiens, UniProt O95238 1-335); conditions: protein: recombinant; tags: N-terminal GST; dsDNA, one strand shown
T9 sequence: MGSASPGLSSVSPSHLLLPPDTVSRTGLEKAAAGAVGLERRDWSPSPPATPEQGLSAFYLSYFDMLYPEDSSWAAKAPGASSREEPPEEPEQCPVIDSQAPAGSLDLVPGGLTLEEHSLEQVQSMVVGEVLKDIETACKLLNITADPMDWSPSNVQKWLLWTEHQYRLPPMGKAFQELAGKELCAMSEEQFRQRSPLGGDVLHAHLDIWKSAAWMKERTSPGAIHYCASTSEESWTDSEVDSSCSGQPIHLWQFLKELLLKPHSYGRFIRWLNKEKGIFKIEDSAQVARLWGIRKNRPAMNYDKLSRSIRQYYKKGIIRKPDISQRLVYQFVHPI
How it was run: as §1

ETV7 = molecular target: T10, ETV7 (Homo sapiens, UniProt Q9Y603 1-341); conditions: protein: recombinant; tags: N-terminal GST; dsDNA, one strand shown
T10 sequence: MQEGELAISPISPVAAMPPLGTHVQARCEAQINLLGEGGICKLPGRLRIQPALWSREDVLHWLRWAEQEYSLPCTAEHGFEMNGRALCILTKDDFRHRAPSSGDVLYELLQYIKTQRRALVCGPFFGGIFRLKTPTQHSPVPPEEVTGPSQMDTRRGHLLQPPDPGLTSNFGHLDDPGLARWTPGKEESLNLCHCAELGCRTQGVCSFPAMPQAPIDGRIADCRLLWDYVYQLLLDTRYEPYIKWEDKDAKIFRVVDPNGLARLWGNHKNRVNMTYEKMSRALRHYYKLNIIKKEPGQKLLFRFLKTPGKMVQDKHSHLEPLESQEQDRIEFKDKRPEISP
How it was run: as §1

ELF5 = molecular target: T11, ELF5 (Homo sapiens, UniProt Q9UKW6-2 1-255); conditions: protein: recombinant; tags: N-terminal GST; dsDNA, one strand shown
T11 sequence: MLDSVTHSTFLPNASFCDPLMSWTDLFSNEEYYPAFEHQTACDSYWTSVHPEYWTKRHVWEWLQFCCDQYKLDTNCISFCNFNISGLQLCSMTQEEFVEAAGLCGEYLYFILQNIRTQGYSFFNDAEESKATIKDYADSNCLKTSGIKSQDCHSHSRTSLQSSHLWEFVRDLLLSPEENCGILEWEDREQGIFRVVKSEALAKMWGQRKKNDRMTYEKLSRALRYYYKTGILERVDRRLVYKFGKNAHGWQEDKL
How it was run: as §1

ETV3 = molecular target: T12, ETV3 (Homo sapiens, UniProt P41162-2 1-143); conditions: protein: recombinant; tags: N-terminal GST; dsDNA, one strand shown
T12 sequence: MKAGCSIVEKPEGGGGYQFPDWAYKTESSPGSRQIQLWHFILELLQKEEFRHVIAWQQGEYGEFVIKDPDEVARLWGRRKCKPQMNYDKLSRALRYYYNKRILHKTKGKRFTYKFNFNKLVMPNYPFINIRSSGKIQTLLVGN
How it was run: as §1

ETV6 = ETV6 (Homo sapiens, UniProt P41212 1-452); conditions: protein: recombinant; tags: N-terminal GST; dsDNA, one strand shown
How it was run: as §1

Chain of ETV1 (P50549 whole entry): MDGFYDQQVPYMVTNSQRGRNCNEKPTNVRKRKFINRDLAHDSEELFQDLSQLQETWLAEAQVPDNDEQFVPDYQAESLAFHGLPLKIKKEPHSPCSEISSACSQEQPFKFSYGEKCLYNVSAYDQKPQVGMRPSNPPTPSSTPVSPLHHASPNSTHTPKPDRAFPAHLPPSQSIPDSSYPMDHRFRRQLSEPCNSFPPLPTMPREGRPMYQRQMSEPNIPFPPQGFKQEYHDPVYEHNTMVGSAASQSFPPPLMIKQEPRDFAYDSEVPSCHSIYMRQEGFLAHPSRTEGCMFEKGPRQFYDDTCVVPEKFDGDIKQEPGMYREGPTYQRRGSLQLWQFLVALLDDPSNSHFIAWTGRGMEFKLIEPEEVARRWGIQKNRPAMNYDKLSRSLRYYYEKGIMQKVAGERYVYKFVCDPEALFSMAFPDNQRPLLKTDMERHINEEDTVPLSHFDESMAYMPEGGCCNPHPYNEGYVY
Chain of ETV5 (P41161 whole entry): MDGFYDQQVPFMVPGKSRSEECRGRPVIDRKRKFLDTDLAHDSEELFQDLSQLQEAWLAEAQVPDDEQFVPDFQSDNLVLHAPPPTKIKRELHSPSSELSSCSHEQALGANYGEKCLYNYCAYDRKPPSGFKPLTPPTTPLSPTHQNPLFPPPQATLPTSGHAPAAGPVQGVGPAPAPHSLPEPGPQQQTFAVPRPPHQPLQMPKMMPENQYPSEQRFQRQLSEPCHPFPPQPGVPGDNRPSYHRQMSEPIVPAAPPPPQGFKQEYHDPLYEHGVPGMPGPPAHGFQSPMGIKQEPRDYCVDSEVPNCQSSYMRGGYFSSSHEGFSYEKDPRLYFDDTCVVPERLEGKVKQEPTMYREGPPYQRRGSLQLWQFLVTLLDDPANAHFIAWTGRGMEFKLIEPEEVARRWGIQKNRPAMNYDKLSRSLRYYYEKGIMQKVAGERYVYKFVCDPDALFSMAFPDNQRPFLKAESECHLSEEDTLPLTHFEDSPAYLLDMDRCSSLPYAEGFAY
Chain of ETV6 (P41212 whole entry): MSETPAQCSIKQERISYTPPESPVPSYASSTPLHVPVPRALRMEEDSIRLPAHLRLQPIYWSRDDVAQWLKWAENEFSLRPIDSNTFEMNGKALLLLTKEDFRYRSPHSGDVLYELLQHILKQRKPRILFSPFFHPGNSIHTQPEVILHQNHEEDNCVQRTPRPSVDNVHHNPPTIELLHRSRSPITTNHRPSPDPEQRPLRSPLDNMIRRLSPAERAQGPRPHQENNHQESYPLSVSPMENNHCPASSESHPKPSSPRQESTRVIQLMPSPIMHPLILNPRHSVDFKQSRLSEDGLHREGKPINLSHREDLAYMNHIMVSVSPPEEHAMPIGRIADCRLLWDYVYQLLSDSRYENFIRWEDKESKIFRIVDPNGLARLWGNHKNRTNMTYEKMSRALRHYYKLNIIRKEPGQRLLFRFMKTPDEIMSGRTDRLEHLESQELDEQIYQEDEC
Chain of CRX (O43186 whole entry): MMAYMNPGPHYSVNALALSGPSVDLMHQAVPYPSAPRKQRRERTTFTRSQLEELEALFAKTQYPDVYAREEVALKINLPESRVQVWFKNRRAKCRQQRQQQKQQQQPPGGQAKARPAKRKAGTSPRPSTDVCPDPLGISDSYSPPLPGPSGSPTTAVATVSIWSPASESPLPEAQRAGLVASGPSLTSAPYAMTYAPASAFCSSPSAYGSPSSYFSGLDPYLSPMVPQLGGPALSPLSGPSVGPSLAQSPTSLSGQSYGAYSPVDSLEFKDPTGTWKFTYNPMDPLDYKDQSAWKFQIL
Chain of ELF4 (Q99607 whole entry): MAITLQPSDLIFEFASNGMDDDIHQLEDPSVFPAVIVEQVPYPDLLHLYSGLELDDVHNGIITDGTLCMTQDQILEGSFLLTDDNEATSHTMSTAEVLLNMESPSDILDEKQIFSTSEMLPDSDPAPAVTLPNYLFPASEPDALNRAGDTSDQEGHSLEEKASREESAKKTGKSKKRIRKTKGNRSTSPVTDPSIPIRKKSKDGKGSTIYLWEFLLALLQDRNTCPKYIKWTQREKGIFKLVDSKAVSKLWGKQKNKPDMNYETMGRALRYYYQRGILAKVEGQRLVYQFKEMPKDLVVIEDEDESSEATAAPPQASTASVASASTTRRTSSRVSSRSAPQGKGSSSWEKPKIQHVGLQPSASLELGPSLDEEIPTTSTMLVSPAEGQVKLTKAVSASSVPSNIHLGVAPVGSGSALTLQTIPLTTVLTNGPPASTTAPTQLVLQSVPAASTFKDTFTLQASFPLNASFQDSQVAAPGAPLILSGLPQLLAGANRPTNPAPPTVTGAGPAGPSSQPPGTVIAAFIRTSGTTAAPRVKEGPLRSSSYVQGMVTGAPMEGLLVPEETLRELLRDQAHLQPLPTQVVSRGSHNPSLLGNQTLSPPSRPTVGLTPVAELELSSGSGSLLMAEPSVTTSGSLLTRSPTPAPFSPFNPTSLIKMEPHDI
Chain of HSF1 (Q00613 whole entry): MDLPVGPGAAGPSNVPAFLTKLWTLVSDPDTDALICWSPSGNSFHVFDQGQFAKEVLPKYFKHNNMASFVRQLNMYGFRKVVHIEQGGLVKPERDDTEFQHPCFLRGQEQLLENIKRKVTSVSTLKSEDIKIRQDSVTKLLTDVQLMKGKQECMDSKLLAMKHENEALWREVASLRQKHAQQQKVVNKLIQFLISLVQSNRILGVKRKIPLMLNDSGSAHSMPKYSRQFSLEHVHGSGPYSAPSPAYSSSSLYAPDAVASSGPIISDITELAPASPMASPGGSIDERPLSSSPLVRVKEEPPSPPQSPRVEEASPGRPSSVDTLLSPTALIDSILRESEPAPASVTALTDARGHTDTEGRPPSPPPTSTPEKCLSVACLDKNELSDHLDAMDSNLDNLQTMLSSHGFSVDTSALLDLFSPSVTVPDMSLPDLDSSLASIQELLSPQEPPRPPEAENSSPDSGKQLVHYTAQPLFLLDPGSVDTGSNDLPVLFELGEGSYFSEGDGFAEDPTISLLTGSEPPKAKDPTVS

## ACCTAA
FEV
  binding signal: 1.12 fold enrichment (6-mer frequency, TF over GST control)
ETV5
  binding signal: 1.22 fold enrichment (6-mer frequency, TF over GST control)
HSF1
  binding signal: 1.21 fold enrichment (6-mer frequency, TF over GST control)
SPIC
  binding signal: 1.21 fold enrichment (6-mer frequency, TF over GST control)
ELF4
  binding signal: 1.27 fold enrichment (6-mer frequency, TF over GST control)
ELK4
  binding signal: 1.13 fold enrichment (6-mer frequency, TF over GST control)
ETV2
  binding signal: 1.17 fold enrichment (6-mer frequency, TF over GST control)
ELF3
  binding signal: 1.2 fold enrichment (6-mer frequency, TF over GST control)
CRX
  binding signal: 1.57 fold enrichment (6-mer frequency, TF over GST control)
ETV1
  binding signal: 1.18 fold enrichment (6-mer frequency, TF over GST control)
ERF
  binding signal: 1.17 fold enrichment (6-mer frequency, TF over GST control)
ETV3L
  binding signal: 1.18 fold enrichment (6-mer frequency, TF over GST control)
ETS2
  binding signal: 1.17 fold enrichment (6-mer frequency, TF over GST control)
SPDEF
  binding signal: 1.19 fold enrichment (6-mer frequency, TF over GST control)
ETV7
  binding signal: 1.18 fold enrichment (6-mer frequency, TF over GST control)
ELF5
  binding signal: 1.14 fold enrichment (6-mer frequency, TF over GST control)
ETV3
  binding signal: 1.03 fold enrichment (6-mer frequency, TF over GST control)
ETV6
  binding signal: 1.18 fold enrichment (6-mer frequency, TF over GST control)

— publication PMC7862700, “An all-to-all approach to the identification of sequence-specific readers for epigenetic DNA modifications on cytosine”
